From PubChem BioAssay
Only some compounds are listed: those with a hit (about 0.45% of all), similar ones and a draw of the others.
FMDV RLuc – Primary qHTS Assay for Foot and Mouth Disease Virus Antivirals against NCGC Sytravon and CBC Compound Libraries: Renilla Luciferase Signal | FMDV replicon cells, Renilla luciferase signal | Potency, µM (top dose mostly 57.5 µM), inactives show at the top dose activity change, negative = inhibition, most hits filed as inhibitors | AID 1745857, 2022 | 0.32% of 120,000 active; note: nearly all actives have a fitted effect of over 55% in size
FMDV antiviral – Primary qHTS Assay for Foot and Mouth Disease Virus Antivirals against NCGC Sytravon and CBC Compound Libraries: Firefly Luciferase Signal; 0.23% of 120,000 active; Potency, µM (titrated, usually from 57.5 µM), for the others: at the top dose activity change, negative = inhibition, hits mostly inhibitors; FMDV antiviral cell assay, firefly luciferase signal; AID 1745856, 2022; note: nearly all actives have a fitted effect of over 60% in size
An asterisk follows results filed as active; ? = inconclusive; [ ] = remark or other dose. Calls come from the whole dose curve. % is set by controls: 0 for no effect and ±100 for the full control effect; potency is the fitted concentration of half-maximal effect.

SMILES	FMDV RLuc	FMDV antiviral
Cc1ccc(-n2nc(CO)c(C(=O)NCC(c3ccccc3)c3ccccc3)n2)cc1	-12%	-22%
Cc1ccccc1C(=O)Nc1nonc1-c1ccc(Cl)cc1	70%	15%
Cc1oc(-c2cccs2)nc1C(=O)NCC(C)N1CCOCC1 (stereo not given)	-13%	-12%
Cn1c(=O)c2c(ncn2Cc2cccc(OCC(F)(F)F)c2)n(C)c1=O	4.5µM*	7.1µM*
COc1ccc(-c2c(C)c3cc(OS(=O)(=O)c4ccc(C)cc4)ccc3oc2=O)cc1	?	-31%
CCc1c(C)sc2c1CCN(C(=O)Nc1ccccc1C(=O)OC)C2c1ccc(F)cc1 (stereo not given)	3%	-14%
Cc1cc(C(=O)Cn2c(Cl)nc3c2c(=O)n(C)c(=O)n3C)c(C)n1CC(F)(F)F	16µM*	22µM*
CN(Cc1cccs1)C(=O)CCl	28µM*	?
CC(Oc1cccc(Cl)c1)c1nc(-c2ccncc2)no1 (stereo not given)	-2%	21%
O=C(/C=C/c1ccc(Cl)c(Cl)c1)c1ccccc1OC(F)F	39%	28%
Cc1cc(C)c(NCC(=O)NNC(=O)c2cnccn2)c(C)c1	-7%	-3%
Cn1c(=O)c2c(nc(NCCc3ccccc3)n2Cc2cccc(Br)c2)n(C)c1=O	-12%	40%
CCCCNC(=O)c1cc2n(n1)CCCN(Cc1ccc(C)cc1)C2=O	34%	3%
Cc1nc2cc(-c3cccc(F)c3)nn2c(C)c1CCC(=O)N1CCN(c2ccc(F)cc2)CC1	-5%	?
Cn1c(=O)c2c(nc(NCCCCO)n2Cc2ccccc2Cl)n(C)c1=O	-9%	-6%
COc1ccc(/C=C2\Oc3cc(OS(=O)(=O)c4ccc(C)cc4)ccc3C2=O)cc1OC	11%	7%
Cc1ccc(C(=O)NCc2ccc(N3CCCC3)nc2)cc1F	-4%	12%
O=C(NCCc1cccc(F)c1)C1CCCC1	5%	114%
CCS(=O)(=O)c1ncc(N(Cc2ccccc2)Cc2ccco2)c(C(=O)Nc2cccc(Cl)c2C)n1	18%	-6%
N#CC(/C(=N/S(=O)(=O)c1ccccc1)c1ccccc1)c1nc2ccccc2s1 (stereo not given)	1%	28µM*
CCS(=O)(=O)c1ncc(Cl)c(C(=O)N(Cc2ccccc2)C2CCS(=O)(=O)C2)n1 (stereo not given)	25µM*	?
Cc1cccc(C)c1-n1nnnc1SCn1nnc2ccccc2c1=O	18µM*	20µM*
CCOC(=O)Cc1ccc(NC(=O)n2ncc3cc(Cl)ccc32)cc1	7%	7.9µM*
Cc1nc(C#N)c(N2CCN(C(=O)CN(C)C3CCCCCC3)CC2)o1	-10%	-14%
CCS(=O)(=O)N1CCc2cc(C(=O)Nc3ccc(C)c(Cl)c3)ccc21	22%	96%
SMILES	FMDV RLuc	FMDV antiviral
Cc1nc2cc(NC(=O)c3ccc(C(C)(C)C)cc3)ccc2o1	4.5µM*	7.9µM*
CCS(=O)(=O)c1ccccc1C(=O)N1CCN(c2nc3ccccc3s2)CC1	-4%	11µM*
Cc1cc(N2CCCC2)nc(Nc2ccc(NC(=O)Nc3ccc(Cl)cc3)cc2)n1	13%	48%
O=C(CSc1ncnc2nc[nH]c12)NCc1cccc(Cl)c1	10%	-3%
COc1ccccc1-c1noc(-c2ccc(S(=O)(=O)N3CCOCC3)o2)n1	-8%	-7%
COc1ccc(C(=O)/C(=C/c2ccccn2)c2nc3ccccc3o2)cc1	28µM*	-102%
CCCCn1c(N)c(N(C)C(=O)c2ccc(-c3ccccc3F)o2)c(=O)[nH]c1=O	-13%	50%
O=[N+]([O-])c1ccccc1/C=N/Nc1ccc(S(=O)(=O)Nc2ccc(Cl)cc2)cc1[N+](=O)[O-]	181%	-11%
COc1ccc(-c2cc(C(F)(F)F)nc(S(C)(=O)=O)n2)cc1	?	-32%
COc1ccc2c(C)c(CCC(=O)Nc3ccc(Br)c(C)c3)c(=O)oc2c1	-13%	-3%
O=C(OCC(=O)C12CC3CC(CC(C3)C1)C2)c1c(F)cccc1F	-4%	19%
CCCn1c(N(C)Cc2ccccc2)nc2c1c(=O)n(C)c(=O)n2C	?	14µM*
COc1ccc(NC(=O)c2ccc(Cl)cc2)c2cccnc12	-12%	43%
COc1cc(C(=O)Nc2ccccc2-c2nc(-c3ccccc3)no2)cc(OC)c1OC	-3%	3%
Cc1ccc(NC(=O)C2CCCN2S(=O)(=O)c2ccc3c(c2)CCCC(=O)N3)cc1C (stereo not given)	28µM*	35µM*
CCOc1ccccc1Oc1ccc(CNC(=O)Nc2cccnc2)cn1	-16%	14%
O=C(O)/C(=C\c1ccc(F)cc1)NC(=O)c1ccco1	6%	6%
COc1ccc(-c2nc(SCc3cc(=O)c4cc(C)ccc4[nH]3)n[nH]2)cc1	?	-16%
O[C@@H](COc1cccc2ncccc12)CN1CCN(C2c3ccccc3[C@@H]3[C@H](c4ccccc42)C3(F)F)CC1 (stereo not given in full)	25µM*	-13%[11.5 µM]
Cc1ccc2c(c1)c(/C=C/c1cc[n+](C)cc1)c(C)n2C	8.9µM*	?
O=C(/C=C/c1cccc(O)c1)c1cccs1	-9%[1.06 µM]	176%
Cn1c(=O)c2c(nc(NCc3ccccc3)n2Cc2ccccc2)n(C)c1=O	-18%	-19%
CCc1c(C)sc2c1CCN(C(=O)Nc1ccc(F)c(Cl)c1)C2c1ccc(F)cc1 (stereo not given)	?	35µM*
Cn1cnc2c1c(=O)n(CCCSc1nnnn1-c1ccccc1)c(=O)n2C	-9%	212%
Cc1ccc2nc(C)cc(C(=O)OC(C)C(=O)NCC(C)C)c2c1 (stereo not given)	-11%	-6%
SMILES	FMDV RLuc	FMDV antiviral
COc1ccc2oc(-c3cccc(NC(=O)c4ccc(Br)o4)c3)nc2c1	4%	0%
Cc1ccc(NS(=O)(=O)c2ccc(-c3cnc(C4CC4)o3)cc2)cc1F	135%	-26%
CCCCCCc1ccc(C(=O)Oc2ccc(Cl)cc2)cc1	-7%	-7%
CCCCC(=O)Nc1cc(C)c(O)c(-c2nc3ccccc3o2)c1	-5%	3%
CCCS(=O)(=O)c1ncc(Cl)c(C(=O)N(Cc2ccccc2)Cc2ccco2)n1	4%	22µM*
Cc1noc(CSc2ccccc2C(=O)N2CCC(C)CC2)n1	2%	-10%
Cc1ccc(C(=O)Nc2nc(-c3nnn(-c4cccc(Cl)c4C)c3C)ns2)cc1C	5µM*	3.5µM*
Cc1ccc(C(=O)N2CCC(c3nc4cc(C(F)(F)F)ccc4s3)CC2)cn1	14µM*	?
CCc1c(C)sc(NC(=O)C(F)(F)C(F)(F)C(F)(F)C(F)(F)F)c1C#N	25µM*	22µM*
CN(CC(=O)NC(=O)NCCC1=CCCCC1)C1CCCCC1	-6%[1.06 µM]	0%
COc1ccccc1OCCn1cc(C(=O)C2CC2)c2ccccc21	-12%	3%
Cc1cccc(Oc2ccc(NC(=O)c3ccc4c(c3)NC(=O)CS4)cc2)c1	22µM*	?
COc1ccc(NC(=O)CCn2cnc3onc(-c4ccc(F)cc4)c3c2=O)cc1OC	4µM*	?
COc1ccc(N(C(=O)c2cccs2)C2C=CS(=O)(=O)C2)c(OC)c1 (stereo not given)	-10%	-6%
Fc1ccc(-c2ccc(CNCC3CCNCC3)o2)cc1	-28%	-27%
O=C1CC(c2ccc(Cl)cc2)CC2=C1C=Nc1ccccc1N2 (stereo not given)	-9%	0%
Nc1nccnc1C(=O)NCc1ccnc(Oc2ccc(F)cc2)c1	13µM*	?
Cc1ccccc1CN1CCC(N2CCCCCC2)CC1	?	25µM*
CCNc1nc(-c2ccc(S(=O)(=O)N3CCCCCC3)cc2)cs1	-13%	-9%
Cc1ccc(NC(=O)COC(=O)c2ccc3ccccc3n2)c(C)c1	22µM*	?
